This passage reports activity, negative = inhibition and Potency results from PubChem BioAssay (NCATS).

Inconclusive results are not listed. Values without a mark were called inactive. Active and inactive are the calls of the source. Calls follow the shape of the dose curve; as a rule, active = well fitted inhibition curve with a large enough effect; inconclusive = small, poorly fitted or top-dose-only effect; inactive = flat fitted curve, though single readings scatter.

Test [1] can be described thus: qHTS profiling for inhibitors of Plasmodium falciparum proliferation (AID 504749). Also: nearly all actives have a fitted effect of over 60% in size.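 As to activity, negative = inhibition: 0% = DMSO vehicle and full inhibition = artemisinin control.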 The conditions noted are these: P. falciparum in erythrocytes, SYBR Green DNA, 72 h. In a few lines:
(§1)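 Parasite proliferation within erythrocytes, 72 h exposure. Endpoint: SYBR Green I fluorescence after overnight lysis at room temperature. Controls: 0.29 uM artemisinin, DMSO.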
(In general: In qHTS, concentration-response curves come from the screen itself.)

For test [2], the system named is 3D7. Described as above. The conditions noted are these: P. falciparum in erythrocytes, SYBR Green DNA, 72 h; series mostly up to 28.7 µM. The gist of the method: as §1
For test [3], the system named is 7G8. The test is described as above. The conditions noted are these: P. falciparum in erythrocytes, SYBR Green DNA, 72 h; series mostly up to 28.7 µM. The gist of the method: as §1
In test [4] the test system is AA1029. The description is as above. The conditions noted are these: P. falciparum in erythrocytes, SYBR Green DNA, 72 h; series mostly up to 28.7 µM. The gist of the method: as §1
Test [5] has as its system AS120. The test is described as above. The conditions noted are these: P. falciparum in erythrocytes, SYBR Green DNA, 72 h; series mostly up to 28.7 µM. In a few lines:
as §1

Test [6] relates to ATS189. The description is as above. The conditions noted are these: P. falciparum in erythrocytes, SYBR Green DNA, 72 h; series mostly up to 28.7 µM. In a few lines:
as §1

The subject of test [7] is ATS95. Described as above. The conditions noted are these: P. falciparum in erythrocytes, SYBR Green DNA, 72 h; series mostly up to 28.7 µM. The gist of the method:
as §1

The test system of test [8] is C2A. The description is as above. The conditions noted are these: P. falciparum in erythrocytes, SYBR Green DNA, 72 h; series mostly up to 28.7 µM. In a few lines:
as §1

Test [9] deals with CP185. The description is as above. The conditions noted are these: P. falciparum in erythrocytes, SYBR Green DNA, 72 h; series mostly up to 28.7 µM. The gist of the method:
as §1

In test [10] the test system is CP191. The test is described as above. The conditions noted are these: P. falciparum in erythrocytes, SYBR Green DNA, 72 h; series mostly up to 28.7 µM. The gist of the method: as §1
The mark [11] stands for this setting: at 28.7 µM (top of the series), parasite line A.
[12] abbreviates: at 28.7 µM (top of the series), parasite line B.
Setting [13] is: at 12.8 µM (top of the series), parasite line A.
Where [14] appears, read: at 12.8 µM (top of the series), parasite line B.
Potency is read from the fitted curve at half-maximal effect.

Take `NS(=O)(=O)c1cc2c(cc1Cl)NCNS2(=O)=O`: the activity, negative = inhibition in [1] (setting [11]) was 1.79%; in test [1] (setting [12]), 14.1%. The Potency result in test [2], in [3], in test [4], in [5], in test [6] and in test [7] was “inactive” in each case. Besides, the Potency result in [8], in test [9] and in test [10] was “inactive” each time.

In the case of `Cc1cc(C(C)(C)C)c(O)c(C)c1CC1=NCCN1`, the values for the activity, negative = inhibition in test [1] (setting [11]) and in [1] (setting [12]) were -4.77% and -3.69%, respectively. The Potency result in test [2], in [3], in [4], in test [5], in test [6] and in [7] was “inactive” in each case. Besides, the Potency result in [8], in [9] and in [10] was “inactive” throughout.

With `CC(C)Cc1ccc(C(C)C(=O)O)cc1` (stereo unspecified), the values for the activity, negative = inhibition in test [1] (setting [11]) and in test [1] (setting [12]) were 5.92% and 6.46%, respectively. The Potency entry in [2], in [3], in test [4], in test [5], in test [6] and in test [7] was “inactive” each time. Besides, the Potency entry in [8], in [9] and in test [10] was “inactive” each time.

Take `O=C1N(c2ccccc2)c2ccccc2C1(Cc1ccncc1)Cc1ccncc1`: the activity, negative = inhibition is 1.98% in test [1] (setting [11]) and -9.11% in test [1] (setting [12]). Further, the Potency entry in test [2], in test [4], in test [5], in [6], in test [7] and in [8] was “inactive” in each case. For the same compound, the Potency entry in [9] and in [10] was “inactive” throughout. Also, the Potency in [3] is 8.91 µM (active).

`NC(=O)OCC(COC(N)=O)c1ccccc1`: the activity, negative = inhibition in [1] (setting [11]) was 12.4%; in [1] (setting [12]) it was 14.7%. The Potency entry in test [2], in test [3], in test [4], in test [5], in test [6] and in test [7] was “inactive” in each case. For the same compound, the Potency entry in test [8], in [9] and in [10] was “inactive” throughout.

Regarding `COc1nc(C)nc(Cl)c1NC1=NCCN1`, the activity, negative = inhibition was 1.48% in test [1] (setting [13]) and 0.89% in test [1] (setting [14]). Moreover, the Potency entry in test [2], in [3], in [4], in test [5], in test [6] and in test [7] was “inactive” in each case. In addition, the Potency result in [8], in test [9] and in test [10] was “inactive” throughout.

With `C[C@](N)(Cc1ccc(O)c(O)c1)C(=O)O`, the values for the activity, negative = inhibition in [1] (setting [11]) and in [1] (setting [12]) were 5.92% and -9.27%, respectively. The Potency entry in test [2], in [3], in test [4], in test [5], in test [6] and in test [7] was “inactive” in each case. Besides, the Potency result in test [8], in test [9] and in [10] was “inactive” throughout.

Regarding `Cn1c(=O)c2[nH]cnc2n(C)c1=O`, the activity, negative = inhibition in [1] (setting [11]) is 0.326%; in test [1] (setting [12]) it was 0.99%. Moreover, the Potency entry in [2], in test [3], in [4], in test [5], in test [6] and in test [7] was “inactive” in each case. In addition, the Potency entry in test [8], in test [9] and in test [10] was “inactive” each time.

Turning to `Cc1cnc(C(=O)NCCc2ccc(S(=O)(=O)NC(=O)NC3CCCCC3)cc2)cn1`, the activity, negative = inhibition in test [1] (setting [11]) was 8.33%; in test [1] (setting [12]), 4.07%. Also, the Potency entry in [2], in [3], in test [4], in test [5], in [6] and in [7] was “inactive” throughout. Further, the Potency entry in test [8], in test [9] and in test [10] was “inactive” each time.

`NCCS(=O)(=O)O`: the activity, negative = inhibition in test [1] (setting [11]) was 5.98%; in test [1] (setting [12]) it was -25.3%. Moreover, the Potency result in test [2], in test [3], in test [4], in [5], in [6] and in test [7] was “inactive” each time. The Potency result in test [8], in test [9] and in test [10] was “inactive” throughout.

In the case of `CN(C)c1nc(N(C)C)nc(N(C)C)n1`, the activity, negative = inhibition was 7.93% in test [1] (setting [13]) and -1.03% in test [1] (setting [14]). For the same compound, the Potency entry in test [2], in [3], in [4], in test [5], in test [6] and in test [7] was “inactive” each time. Also, the Potency result in test [8], in test [9] and in test [10] was “inactive” each time.

Turning to `CC[N+](CC)(CC)CCOc1cccc(OCC[N+](CC)(CC)CC)c1OCC[N+](CC)(CC)CC`, the activity, negative = inhibition was -0.0275% in test [1] (setting [11]) and 10.3% in test [1] (setting [12]). Moreover, the Potency result in test [2], in [3], in [4], in test [5], in test [6] and in test [7] was “inactive” in each case. In addition, the Potency entry in [8], in [9] and in test [10] was “inactive” throughout.

In the case of `O=C1c2c(O)ccc(O)c2C(=O)c2c(NCCNCCO)ccc(NCCNCCO)c21`, the Potency was 3.16 µM (active) in test [1] (parasite line A); 3.16 µM (active) in test [1] (parasite line B); 2 µM (active) in [2]; 1.26 µM (active) in test [3]; 2.51 µM (active) in test [4]; 2.24 µM (active) in test [5]. For the same compound, the Potency in test [6] was 2.82 µM (active); in test [7] it was 2.24 µM (active); in test [8] it was 3.16 µM (active); in test [9], 3.16 µM (active); in [10], 3.55 µM (active).

As for `Cn1cnc2c1c(=O)[nH]c(=O)n2C`, the activity, negative = inhibition is 1.87% in test [1] (setting [11]) and -0.248% in test [1] (setting [12]). Besides, the Potency result in [2], in test [3], in [4], in test [5], in [6] and in test [7] was “inactive” in each case. Besides, the Potency entry in [8], in test [9] and in test [10] was “inactive” in each case.

`Clc1ccc2nsnc2c1NC1=NCCN1`: the figures for the activity, negative = inhibition in [1] (setting [11]) and in test [1] (setting [12]) were 6.78% and -11.1%, respectively. Moreover, the Potency entry in test [2], in [3], in [4], in [5], in test [6] and in [7] was “inactive” each time. In addition, the Potency entry in test [8], in test [9] and in test [10] was “inactive” in each case.

In the case of `CS(=O)(=O)Nc1ccc([N+](=O)[O-])cc1Oc1ccccc1`, the activity, negative = inhibition in test [1] (setting [13]) was 15.2%; in [1] (setting [14]), 9.68%. Besides, the Potency entry in test [2], in [3], in test [4], in [5], in test [6] and in [7] was “inactive” each time. The Potency result in test [8], in test [9] and in [10] was “inactive” throughout.
